PubChem BioAssay (NCATS)
Records with an inconclusive call do not appear. Unmarked numbers belong to inactive results. The source made the active and inactive calls. The call rests on the fitted dose curve; in most records, active means well fitted inhibition curve with a large enough effect; inconclusive means small, poorly fitted or top-dose-only effect; inactive means flat fitted curve, though single readings scatter.

These molecules were tested on astro (assay: Drug repurposing screens with cells derived from glioblastoma tumor samples (AID 1345199; further: nearly all actives have a fitted effect of over 40% in size)). Conditions: viability, ATP luminescence, 48 h; series mostly up to 45.9 µM; activity, negative = cell killing: at the top concentration.
Description: CD133+ cells were isolated from GBM patient biopsies and cultured as neurospheres. Neurospheres from four patients were used to screen the NCATS pharmaceutical collection (NPC) library of approved drugs and bioactive compounds. […] The neurospheres were incubated with drugs for 48 hours in 1536-well format, then assayed with an ATP content cell viability assay. […] These hits were cherry picked to confirm activity in the four original GBM lines screened plus three other slower growing GMB lines (unable to yield enough cells for a full primary screen). Variable activities of the confirmed primary hits in the different GBM patient lines were observed. The patient line 206 responded to the greatest number of compounds and line 923 responded to the least amount of active compounds.
On the % scale 0 is the no-effect control and ±100 the full control effect; potency means the concentration at half of the fitted maximal effect.

Structure (SMILES)	activity, negative = cell killing	Potency
COc1ccnc(CS(=O)c2nc3ccc(OC(F)F)cc3[nH]2)c1OC (configuration not stated)	-23.6%	
CCC[C@H](N[C@@H](C)C(=O)N1[C@@H]2CCCC[C@H]2C[C@H]1C(=O)O)C(=O)OCC	-16%	
Fc1ccc(C(c2ccc(F)cc2)N2CCN(CC=Cc3ccccc3)CC2)cc1		35.5 µM (active)
NCC1CCC(C(=O)O)CC1 (configuration not stated)	-11.1% [at 21.2 µM]	
CN1CCN2c3ncccc3Cc3ccccc3C2C1 (configuration not stated)	-26%	
N#Cc1c(N(CC(=O)O)CC(=O)O)sc(C(=O)O)c1CC(=O)O	-9.05%	
CCCCC(F)(F)[C@@]1(O)CC[C@H]2[C@H](CC(=O)[C@@H]2CCCCCCC(=O)O)O1	-27.9%	
O=C(Nc1cccc2c(=O)cc(-c3nn[nH]n3)oc12)c1ccc(OCCCCc2ccccc2)cc1	-23.5%	
CC(C)CN(C[C@@H](O)[C@H](Cc1ccccc1)NC(=O)O[C@H]1CO[C@H]2OCC[C@H]21)S(=O)(=O)c1ccc(N)cc1	-20.4%	
O=C(CCCN1CCN(c2ccc(F)cc2)CC1)NC1c2ccccc2CSc2ccccc21 (configuration not stated)	-25%	
CC(C)(CO)[C@@H](O)C(=O)NCCC(=O)O	-12.3%	
Clc1ccc(COC(Cn2ccnc2)c2ccc(Cl)cc2Cl)c(Cl)c1 (configuration not stated)	-29.4% [at 21.2 µM]	
CN1CC(=O)N2C(Cc3c([nH]c4ccccc34)[C@H]2c2ccc3c(c2)OCO3)C1=O (some centres not stated)	-26.3%	
COc1cc2c(cc1OC)CC(=O)N(CCCN(C)C[C@H]1Cc3cc(OC)c(OC)cc31)CC2	-16.8%	
CC[C@H]1OC(=O)[C@H](C)[C@@H](O[C@H]2C[C@@](C)(OC)[C@@H](O)[C@H](C)O2)[C@H](C)[C@@H](O[C@@H]2O[C@H](C)C[C@H](N(C)C)[C@H]2O)[C@](C)(O)C[C@H](C)C(=NOCOCCOC)[C@H](C)[C@@H](O)[C@]1(C)O	7.95%	
CS(=O)(=O)c1ccc(C2=C(c3ccccc3)C(=O)OC2)cc1	-12%	
CN(C)CCN(Cc1ccc(Cl)cc1)c1ccccn1	-7.41% [at 21.2 µM]	
CCC(=O)OCC(=O)[C@@]1(OC(=O)CC)[C@@H](C)C[C@@H]2[C@H]3CCC4=CC(=O)C=C[C@]4(C)[C@@]3(F)[C@@H](O)C[C@@]21C	-8.5%	
COc1ccc(-c2nc3ccc(C4=NNC(=O)CC4C)cc3[nH]2)cc1 (configuration not stated)		11.2 µM (active)
O=C(O)c1nc(=O)[nH]c(=O)[nH]1	-8.82%	
CC[C@H](C)C(=O)O[C@H]1C[C@H](O)C=C2C=C[C@H](C)[C@H](CC[C@@H](O)C[C@@H](O)CC(=O)O)[C@H]21	-7.28%	
NS(=O)(=O)c1cc(Cl)c(Cl)c(S(N)(=O)=O)c1	-9.53% [at 21.2 µM]	
